This is part of a sample that, as a whole, favours compounds with a hit. Of some 83,000 tested, about 20% had one in any assay.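 Each cell line was grown in a 96-well plate and treated with one concentration of compound for 48 hours. Values below 10 were considered active.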 A number with no mark means an inactive call. Calls of active or inactive are those of the source.

Some test systems named below: NCI-H226 lung; NCI-H322M lung; NCI-H460 lung; HOP-92 NSCLC; NCI-H522 lung; A549/ATCC NSCLC; 786-0 renal; COLO 205 colon; DU-145 prostate; HOP-62 NSCLC.
Holding throughout (experiment): NCI-60 one-dose screen, 48 h (100 = growth as untreated, 0 = no growth, -100 = all killed)
Holding throughout (settings): 10 µM unless noted

Regarding `N#Cc1nc(-c2ccccc2)oc1S(N)(=O)=O`, the growth was 103% in the assay on NCI-H226 lung; 100% in the assay with NCI-H322M lung; 93.3% in the assay with NCI-H460 lung; 77.3% in the assay on HOP-92 NSCLC; -44.5% (active) with NCI-H522 lung; 101% with A549/ATCC NSCLC. Moreover, the growth in the assay on 786-0 renal was 51.1%; in the assay on COLO 205 colon, 96.7%; in the assay with DU-145 prostate it was 82.5%.
With `Clc1ccc(-c2cn3cc(Cc4ccc(Cl)c(Cl)c4)sc3n2)cc1`, the growth is 70.5% with NCI-H322M lung; 70.4% in the assay with HOP-62 NSCLC; 22.5% with NCI-H460 lung; 81.8% in the assay on HOP-92 NSCLC; 76% with NCI-H522 lung; 61.3% with A549/ATCC NSCLC. In addition, the growth in the assay with 786-0 renal is 84%; in the assay on COLO 205 colon, 42.7%; in the assay with DU-145 prostate, 69.6%.
With `COc1cc2nc(-c3ccc(C(F)(F)F)cc3)cc(OCCCNCC3CCCO3)c2cc1OC` (stereo not given), the growth was 57.2% in the assay on NCI-H322M lung; 53.8% in the assay on HOP-62 NSCLC; 21.8% in the assay on NCI-H460 lung; 26.3% in the assay on HOP-92 NSCLC; 41.8% in the assay on NCI-H522 lung; 37.3% with A549/ATCC NSCLC. Further, the growth in the assay on 786-0 renal was -55.2% (active); in the assay on COLO 205 colon, 23.3%; with DU-145 prostate, 36.7%.
Regarding `C=C1CC[C@H]2[C@@](C)(CCC3OC(c4ccc(OCc5cn(C6CC(OC(C)=O)C(OC(C)=O)C(COC(C)=O)O6)nn5)cc4)OC[C@]32C)[C@@H]1/C=C/C1=CCOC1=O` (stereo not given in full), the growth in the assay on NCI-H322M lung was 100%; in the assay with HOP-62 NSCLC, 85.5%; in the assay on NCI-H460 lung it was 85.8%; in the assay with HOP-92 NSCLC it was 65.6%; in the assay with NCI-H522 lung it was 82.2%; with A549/ATCC NSCLC it was 82.8%. Besides, the growth is 95.1% in the assay with 786-0 renal, 82.3% in the assay on COLO 205 colon and 90% with DU-145 prostate.
In the case of `COc1cccc(NC2=CC(=O)C(C)=C(C)C2=O)c1`, the growth with NCI-H322M lung is 102%; in the assay with HOP-62 NSCLC it was 106%; in the assay with NCI-H460 lung it was 101%; with HOP-92 NSCLC, 104%; with NCI-H522 lung, 49.8%; with A549/ATCC NSCLC, 101%. Moreover, the growth is 95.8% in the assay with 786-0 renal, 103% with COLO 205 colon and 113% in the assay on DU-145 prostate.
For the compound `C#Cc1nc(C2=C(C)C(OC(C)=O)/C(=N/OC(C)=O)C2)cs1` (stereo not given), the growth in the assay on NCI-H322M lung was 116%; in the assay on HOP-62 NSCLC, -46.9% (active); with NCI-H460 lung, 36.1%; in the assay with HOP-92 NSCLC, -79.9% (active); with NCI-H522 lung, -86.2% (active); with A549/ATCC NSCLC, 69.7%. The growth with 786-0 renal is -87.9% (active); in the assay on COLO 205 colon, 51.3%; in the assay with DU-145 prostate, 67%.
For the compound `CN1C(=S)N(C)C2C1NN=C1SC(c3ccccc3)=CC(=O)N12` (stereo not given), the growth was 104% with NCI-H322M lung; 109% with HOP-62 NSCLC; 103% with NCI-H460 lung; 72.8% with HOP-92 NSCLC; 87.2% in the assay with NCI-H522 lung; 93.7% with A549/ATCC NSCLC. Also, the growth was 98% in the assay on 786-0 renal, 111% in the assay with COLO 205 colon and 106% with DU-145 prostate.
Consider `CC1=C(C)C(=O)C(Nc2ccccc2)=C(Cl)C1=O`, for which the growth was 99.3% with NCI-H322M lung; 92.6% in the assay with HOP-62 NSCLC; 95.7% in the assay on NCI-H460 lung; 46% in the assay with HOP-92 NSCLC; 83.5% in the assay on NCI-H522 lung; 99.8% in the assay with A549/ATCC NSCLC. Besides, the growth in the assay with 786-0 renal is 99.2%; in the assay on COLO 205 colon, 107%; in the assay with DU-145 prostate, 101%.
As to `CCCC(=O)NC(c1ccc2c(c1)OC(F)(F)O2)c1cc(C)c2cccnc2c1O` (stereo not given), the growth is 34.2% in the assay on NCI-H322M lung; -4.44% (active) in the assay with NCI-H460 lung; 33.5% in the assay with HOP-92 NSCLC; 18.2% with NCI-H522 lung; 16.5% in the assay on A549/ATCC NSCLC; 0.74% (active) in the assay on 786-0 renal. Moreover, the growth in the assay on COLO 205 colon was 21.1%; in the assay with DU-145 prostate, 26%.

The values above are taken from PubChem BioAssay (NCI).
